Reference: PubChem BioAssay (Tox21)
Inconclusive results are not listed. Calls of active or inactive are those of the source. Unless noted, the call rests on the fitted dose curve; in most records, active means well fitted curve in the direction sought with a large enough effect in the repeat runs; inconclusive means weak or mixed curves; inactive means no such curve, though single readings can be large; an effect the other way counts as inactive or inconclusive.

Tests used:
[1] = qHTS assay to identify small molecule antagonists of the thyroid receptor (TR) signaling pathway - cell viability counter screen (AID 743064); further: nearly all actives have a fitted effect of over 50% in size
Procedure, shortened: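 Counter screen for cytotoxicity: compound plus T3 (1 nM final) on GH3.TRE-Luc cells, 23.5 h at 37 °C, then fluorescence viability readout with CellTiter-Fluor.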

[2] = qHTS assay to identify small molecule antagonists of the thyroid receptor (TR) signaling pathway (AID 743065); further: nearly all actives have a fitted effect of over 55% in size
Procedure, shortened: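 GH3.TRE-Luc rat pituitary cells carrying two TR response elements driving luciferase were plated for 4 h, given compound plus 1 nM T3 (final), and incubated 23.5 h at 37 C. ONE-Glo luminescence measured reporter inhibition; CellTiter-Fluor fluorescence tracked cytotoxicity.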

[3] = test system: thyroid hormone receptor (rat, GH3 cells); assay: qHTS assay to identify small molecule agonists of the thyroid receptor (TR) signaling pathway (AID 743066; calls by dose curve)
[4] = target: Estrogen receptor (Homo sapiens) (UniProt P03372); assay: qHTS assay to identify small molecule antagonists of the estrogen receptor alpha (ER-alpha) signaling pathway (AID 743069; active means well fitted curve in the direction sought with a large enough effect in the signal ratio in the repeat runs, not every such curve was filed as active; the % refers to the signal ratio)
Chain of Estrogen receptor (Homo sapiens) (P03372 whole entry, looked up): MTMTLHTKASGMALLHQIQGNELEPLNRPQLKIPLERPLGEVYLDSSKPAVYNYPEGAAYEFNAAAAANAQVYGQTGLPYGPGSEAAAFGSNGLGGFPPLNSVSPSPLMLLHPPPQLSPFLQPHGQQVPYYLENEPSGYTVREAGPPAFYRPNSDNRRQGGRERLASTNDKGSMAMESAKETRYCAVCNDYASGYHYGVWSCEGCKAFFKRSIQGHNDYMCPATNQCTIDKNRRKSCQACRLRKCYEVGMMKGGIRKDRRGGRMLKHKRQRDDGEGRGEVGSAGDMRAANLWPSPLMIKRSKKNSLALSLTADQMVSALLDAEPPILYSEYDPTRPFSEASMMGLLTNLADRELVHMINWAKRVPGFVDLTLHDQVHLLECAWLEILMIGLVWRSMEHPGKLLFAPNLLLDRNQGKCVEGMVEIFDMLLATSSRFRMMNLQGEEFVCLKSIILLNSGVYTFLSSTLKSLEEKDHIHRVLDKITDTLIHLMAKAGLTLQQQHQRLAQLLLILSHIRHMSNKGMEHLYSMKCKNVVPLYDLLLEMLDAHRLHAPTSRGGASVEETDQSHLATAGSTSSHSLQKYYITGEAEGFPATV
Procedure, shortened: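 HEK293 cells stably carrying an ER-alpha-UAS-bla beta-lactamase reporter were pre-cultured overnight in 2% charcoal-stripped FBS medium. Test compounds in DMSO were added together with 17beta-estradiol for 18 hr at 37C. Read-out was fluorescence after 2 hr with LiveBLAzer B/G FRET substrate at room temperature.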

[5] = qHTS assay to identify small molecule antagonists of the estrogen receptor alpha (ER-alpha) signaling pathway - cell viability counter screen (AID 743074; calls by dose curve; further: nearly all actives have a fitted effect of over 45% in size)
[6] = target: Estrogen receptor (Homo sapiens) (UniProt P03372); assay: qHTS assay to identify small molecule agonists of the estrogen receptor alpha (ER-alpha) signaling pathway (AID 743075; calls by dose curve)
[7] = target: Estrogen receptor (Homo sapiens) (UniProt P03372); assay: qHTS assay to identify small molecule agonists of the estrogen receptor alpha (ER-alpha) signaling pathway using the BG1 cell line (AID 743079); conditions: BG1Luc4E2 cells, ERE-luciferase agonist, 22 h; activation: at 70.3 µM (top of the series); further: nearly all actives have a fitted effect of over 20% in size; further: potency means the concentration at half of the fitted maximal effect
[8] = qHTS assay to identify small molecule antagonists of the estrogen receptor alpha (ER-alpha) signaling pathway using the BG1 cell line (AID 743080; calls by dose curve;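 further: BG1 cells stimulated with 17beta-estradiol alongside compound; nearly all actives have a fitted effect of over 25% in size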)
Procedure, shortened: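 Quantitative HTS on the Tox21 10K library: BG1 cells with endogenous ER-alpha and ERE-luciferase reporter, 17beta-estradiol stimulation, 21.5 h compound exposure, luminescence endpoint with parallel fluorescence cytotoxicity counter-read.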

[9] = qHTS assay to identify small molecule antagonists of the estrogen receptor alpha (ER-alpha) signaling pathway using the BG1 cell line - cell viability counter screen (AID 743081);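 further: compound given together with 17beta-estradiol as the ER stimulus; nearly all actives have a fitted effect of over 45% in size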
Aromatase (Homo sapiens) = Aromatase (Homo sapiens) (UniProt P11511); assay: qHTS assay to identify aromatase inhibitors (AID 743083); further: nearly all actives have a fitted effect of over 55% in size
Chain of Aromatase (Homo sapiens) (P11511 whole entry, looked up): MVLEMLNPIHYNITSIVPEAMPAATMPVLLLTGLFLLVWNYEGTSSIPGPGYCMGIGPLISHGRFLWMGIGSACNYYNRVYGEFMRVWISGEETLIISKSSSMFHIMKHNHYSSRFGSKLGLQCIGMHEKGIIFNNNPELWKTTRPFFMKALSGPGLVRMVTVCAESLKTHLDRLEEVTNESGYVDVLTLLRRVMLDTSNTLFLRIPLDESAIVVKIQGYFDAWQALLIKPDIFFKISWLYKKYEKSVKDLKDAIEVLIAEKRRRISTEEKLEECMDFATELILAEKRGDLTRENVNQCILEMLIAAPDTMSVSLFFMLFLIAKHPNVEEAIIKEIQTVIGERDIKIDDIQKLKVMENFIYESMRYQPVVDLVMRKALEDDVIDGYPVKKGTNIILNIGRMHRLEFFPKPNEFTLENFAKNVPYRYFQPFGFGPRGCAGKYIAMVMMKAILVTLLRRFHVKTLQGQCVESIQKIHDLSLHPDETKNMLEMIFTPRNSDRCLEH

[10] = qHTS assay to identify aromatase inhibitors - cell viability counter screen (AID 743084);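 further: cells stimulated with testosterone during compound exposure; nearly all actives have a fitted effect of over 55% in size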
[11] = target: Aryl hydrocarbon receptor (Homo sapiens) (UniProt P35869); assay: qHTS assay to identify small molecule that activate the aryl hydrocarbon receptor (AhR) signaling pathway (AID 743085);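 further: HG2L7.5c1 human HepG2 liver cells with stably integrated DRE-driven firefly reporter; nearly all actives have a fitted effect of over 15% in size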
Chain of Aryl hydrocarbon receptor (Homo sapiens) (P35869 whole entry, looked up): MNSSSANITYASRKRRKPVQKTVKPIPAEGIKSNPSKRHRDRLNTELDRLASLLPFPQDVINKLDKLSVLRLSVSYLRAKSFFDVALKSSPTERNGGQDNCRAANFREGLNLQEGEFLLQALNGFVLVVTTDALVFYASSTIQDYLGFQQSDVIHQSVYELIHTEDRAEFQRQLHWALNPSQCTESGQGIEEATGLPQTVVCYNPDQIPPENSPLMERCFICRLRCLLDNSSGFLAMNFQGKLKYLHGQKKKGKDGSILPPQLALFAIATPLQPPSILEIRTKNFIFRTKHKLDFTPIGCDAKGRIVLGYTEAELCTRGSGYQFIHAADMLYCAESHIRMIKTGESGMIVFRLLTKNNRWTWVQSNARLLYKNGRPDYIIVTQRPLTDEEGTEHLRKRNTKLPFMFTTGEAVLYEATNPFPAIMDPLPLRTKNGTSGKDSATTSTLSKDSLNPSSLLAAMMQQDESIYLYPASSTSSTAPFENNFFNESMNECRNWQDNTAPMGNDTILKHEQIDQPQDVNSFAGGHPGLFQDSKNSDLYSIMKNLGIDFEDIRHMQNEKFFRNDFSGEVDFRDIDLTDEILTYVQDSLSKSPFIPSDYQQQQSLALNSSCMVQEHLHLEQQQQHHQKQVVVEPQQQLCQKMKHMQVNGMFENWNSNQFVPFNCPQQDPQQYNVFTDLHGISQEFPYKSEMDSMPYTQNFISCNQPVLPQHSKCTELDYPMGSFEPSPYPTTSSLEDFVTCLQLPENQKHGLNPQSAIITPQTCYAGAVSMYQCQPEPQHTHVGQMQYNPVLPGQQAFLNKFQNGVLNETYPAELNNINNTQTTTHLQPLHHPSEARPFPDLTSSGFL
Procedure, shortened: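 Measured in HG2L7.5c1 cells: CellTiter-Fluor signal (30 min incubation, 37C) for viability, then luciferase luminescence (30 min, room temperature). Compound contact time was 24 h at 37C, following a 5 h pre-incubation.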

[12] = qHTS assay to identify small molecule that activate the aryl hydrocarbon receptor (AhR) signaling pathway - cell viability counter screen (AID 743086);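 further: HepG2 liver cells carrying the AhR DRE luciferase reporter; nearly all actives have a fitted effect of over 45% in size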
Procedure, shortened: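 HepG2-AhR-luc (HG2L7.5c1) cells, 4000/well, were preincubated 5 h at 37C, exposed to compound in qHTS format for 24 hr at 37C, then given CellTiter-Fluor for 30 min; viability was read as fluorescence in the reporter wells.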

[13] = target: Peroxisome proliferator-activated receptor gamma (Homo sapiens) (UniProt P37231); assay: qHTS assay to identify small molecule agonists of the peroxisome proliferator-activated receptor gamma (PPARg) signaling pathway (AID 743094; active means well fitted activation curve with a large enough effect in the signal ratio in the repeat runs, not every such curve was filed as active; the % refers to the signal ratio)
Chain of Peroxisome proliferator-activated receptor gamma (Homo sapiens) (P37231 whole entry, looked up): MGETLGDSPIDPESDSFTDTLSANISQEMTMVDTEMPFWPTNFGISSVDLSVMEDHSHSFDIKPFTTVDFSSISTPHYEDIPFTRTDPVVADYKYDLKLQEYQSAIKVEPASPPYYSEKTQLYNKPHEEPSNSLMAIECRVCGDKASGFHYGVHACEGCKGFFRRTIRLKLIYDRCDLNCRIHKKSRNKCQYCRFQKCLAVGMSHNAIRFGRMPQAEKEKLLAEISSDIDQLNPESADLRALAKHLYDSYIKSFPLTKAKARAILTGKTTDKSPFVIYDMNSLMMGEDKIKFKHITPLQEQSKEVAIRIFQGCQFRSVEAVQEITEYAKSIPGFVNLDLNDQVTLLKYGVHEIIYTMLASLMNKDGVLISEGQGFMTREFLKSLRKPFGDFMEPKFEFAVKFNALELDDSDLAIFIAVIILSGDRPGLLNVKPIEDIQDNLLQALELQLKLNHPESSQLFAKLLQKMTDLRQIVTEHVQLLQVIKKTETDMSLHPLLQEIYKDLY
Procedure, shortened: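 Stably transfected HEK293H cells (GeneBLAzer PPARg UAS-bla) were incubated with test substances for 17 h at 37C after a 5 h pre-incubation; beta-lactamase activity was then detected by FRET substrate fluorescence.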

[14] = target: Peroxisome proliferator-activated receptor gamma (Homo sapiens) (UniProt P37231); assay: qHTS assay to identify small molecule antagonists of the peroxisome proliferator-activated receptor gamma (PPARg) signaling pathway (AID 743191; calls by dose curve; further: nearly all actives have a fitted effect of over 30% in size; further: potency means the concentration at half of the fitted maximal effect)
Procedure, shortened: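 GeneBLAzer PPARg UAS-bla HEK293H cells carrying a UAS-driven beta-lactamase reporter were plated at 3000 cells/well, preincubated 5 h at 37C, then given compound for 17 h at 37C; LiveBLAzer B/G FRET substrate was read after 1 h at room temperature.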

[15] = qHTS assay for small molecule agonists of the antioxidant response element (ARE) signaling pathway (AID 743202; active means well fitted activation curve with a large enough effect in the signal ratio in the repeat runs, not every such curve was filed as active; the % refers to the signal ratio; further: potency means the concentration at half of the fitted maximal effect)
Procedure, shortened: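 Read-out: LiveBLAzer B/G FRET substrate fluorescence after 2 h at room temperature, following 16 h compound treatment at 37 C of HepG2 cells carrying an ARE-driven beta-lactamase reporter.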

[16] = qHTS assay for small molecule agonists of the antioxidant response element (ARE) signaling pathway - cell viability counter screen (AID 743203; calls by dose curve; further: nearly all actives have a fitted effect of over 55% in size)
Procedure, shortened: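 Cells (ARE-bla HepG2, 2,000/well) receive DMSO-dissolved compounds after a 5 hrs rest. Plates incubate 16 hrs at 37C/5% CO2. CellTiter-Glo luminescence is then recorded after 30 min at room temperature.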

[17] = qHTS assay for small molecule activators of the heat shock response signaling pathway - cell viability counter screen (AID 743209); further: nearly all actives have a fitted effect of over 50% in size
Procedure, shortened: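 Quantitative HTS format, Tox21 10K library. HeLa cells carrying an HSE-driven beta-lactamase reporter were treated 5 h at 37 C, then assessed for viability by CellTiter-Glo luminescence.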

[18] = qHTS assay for small molecule activators of the heat shock response signaling pathway (AID 743210; active means well fitted activation curve with a large enough effect in the signal ratio in the repeat runs, with a control signal flat, not every such curve was filed as active; the % refers to the signal ratio)
Procedure, shortened: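 HSE-bla HeLa cells (beta-lactamase reporter under heat shock response elements) were exposed to compounds for 5 h at 37 C, then loaded with LiveBLAzer B/G FRET substrate for 2.5 h at room temperature before fluorescence reading.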

[19] = qHTS assay to identify small molecule antagonists of the peroxisome proliferator-activated receptor gamma (PPARg) signaling pathway - cell viability counter screen (AID 743194); further: nearly all actives have a fitted effect of over 55% in size
Procedure, shortened: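 PPARg-UAS-bla HEK293H cells were plated, rested 5 h at 37 C, then treated with compounds plus rosiglitazone (50 nM final) for 17 h at 37 C; viability was then read by CellTiter-Glo luminescence after 30 min at room temperature.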
On the % scale 0 is the no-effect control and ±100 the full control effect.

CCCCCCCCCOC(C)=O
inactive: Potency [1] | Potency [2] | outcome [3] | Potency [4] | Potency [5] | Potency [6] | Potency [7] | Potency [8] | Potency [9] | Potency (Aromatase (Homo sapiens)) | Potency [10] | Potency [11] | Potency [12] | Potency [13] | Potency [14] | Potency [15] | Potency [16] | Potency [17] | Potency [18]

CCn1cc(C(=O)O)c(=O)c2cc(F)c(N3CCNCC3)nc21
inactive: Potency [1] | Potency [2] | outcome [3] | Potency [4] | Potency [5] | Potency [6] | Potency [7] | Potency [8] | Potency [9] | Potency (Aromatase (Homo sapiens)) | Potency [10] | Potency [11] | Potency [12] | Potency [13] | Potency [14] | Potency [19] | Potency [15] | Potency [16] | Potency [17] | Potency [18]

Nc1ccc(S(=O)(=O)O)cc1
active: Potency [7] 38.8 µM
inactive: Potency [1] | Potency [2] | outcome [3] | Potency [4] | Potency [5] | Potency [6] | Potency [8] | Potency [9] | Potency (Aromatase (Homo sapiens)) | Potency [10] | Potency [11] | Potency [12] | Potency [13] | Potency [14] | Potency [15] | Potency [16] | Potency [18]

CC(Cl)C(Cl)Cl (centres undefined)
inactive: Potency [1] | Potency [2] | outcome [3] | Potency [4] | Potency [5] | Potency [6] | Potency [7] | Potency [8] | Potency [9] | Potency (Aromatase (Homo sapiens)) | Potency [10] | Potency [11] | Potency [12] | Potency [13] | Potency [15] | Potency [17] | Potency [18]

CN1CCN(c2c(F)cc3c(=O)c(C(=O)O)cn4c3c2OCN4C)CC1
inactive: Potency [1] | Potency [2] | outcome [3] | Potency [4] | Potency [5] | Potency [6] | Potency [8] | Potency [9] | Potency (Aromatase (Homo sapiens)) | Potency [10] | Potency [11] | Potency [12] | Potency [13] | Potency [19] | Potency [15] | Potency [16]
active: Potency [7] 23.7 µM

C=CCOC(=O)/C=C\C(=O)OCC=C
active: Potency [15] 27.8 µM
inactive: Potency [1] | Potency [2] | outcome [3] | Potency [4] | Potency [5] | Potency [6] | Potency [7] | Potency [8] | Potency [9] | Potency (Aromatase (Homo sapiens)) | Potency [10] | Potency [11] | Potency [12] | Potency [13]

Cc1cc(C(=C2C=CC(=Nc3ccc(S(=O)(=O)O)cc3S(=O)(=O)O)C=C2)c2ccc(Nc3ccc(S(=O)(=O)O)cc3)cc2)ccc1N
inactive: Potency [1] | Potency [2] | outcome [3] | Potency [4] | Potency [5] | Potency [6] | Potency [7] | Potency [8] | Potency [9] | Potency (Aromatase (Homo sapiens)) | Potency [10] | Potency [11] | Potency [12] | Potency [13] | Potency [14] | Potency [19] | Potency [15] | Potency [16] | Potency [17] | Potency [18]

CC1=CC(O)CC(C)(C)C1 (centres undefined)
inactive: Potency [1] | Potency [2] | outcome [3] | Potency [4] | Potency [5] | Potency [6] | Potency [7] | Potency [8] | Potency [9] | Potency (Aromatase (Homo sapiens)) | Potency [10] | Potency [11] | Potency [12] | Potency [13] | Potency [19] | Potency [15] | Potency [17] | Potency [18]

C=CCCCCCCCCCCCCCCCC
inactive: activity change, negative = cytotoxic [1] -9.44% [at 8.44 µM] | activity, negative = inhibition [2] -26.3% [at 8.44 µM] | activation [3] -0.275% [at 8.08 µM] | activity, negative = inhibition [4] 10.1% [at 6.71 µM] | activity, negative = cytotoxicity [5] -5.03% [at 6.72 µM] | activation [6] -3.79% [at 6.71 µM] | activation [7] 4.88% [at 8.47 µM] | activity change, negative = inhibition [8] 2.27% [at 8.47 µM] | activity change, negative = cytotoxicity [9] 4.81% [at 8.47 µM] | activity, negative = inhibition (Aromatase (Homo sapiens)) 12.3% [at 8.47 µM] | activity change, negative = cytotoxicity [10] 17.8% [at 8.47 µM] | activation [11] -0.177% [at 8.47 µM] | viability change, negative = cytotoxic [12] -2.48% [at 8.47 µM] | activation [13] -3.71% [at 7.08 µM] | ratio activity, negative = inhibition [14] 1.33% [at 5.95 µM] | activity change, negative = cytotoxicity [19] 1.33% [at 5.95 µM] | viability change, negative = cytotoxic [16] -4.17% [at 8.36 µM] | activity change, negative = cytotoxicity [17] 11.1% [at 5.95 µM] | activation [18] -2.33% [at 5.95 µM]

OCCSc1ccccc1
inactive: Potency [1] | Potency [2] | outcome [3] | Potency [4] | Potency [5] | Potency [6] | Potency [7] | Potency [8] | Potency [9] | Potency (Aromatase (Homo sapiens)) | Potency [10] | Potency [11] | Potency [12] | Potency [13] | Potency [14] | Potency [19] | Potency [15] | Potency [16] | Potency [17] | Potency [18]

CC(N)CN (centres undefined)
inactive: Potency [1] | Potency [2] | outcome [3] | Potency [4] | Potency [5] | Potency [6] | Potency [7] | Potency [8] | Potency [9] | Potency (Aromatase (Homo sapiens)) | Potency [10] | Potency [11] | Potency [12] | Potency [13] | Potency [15] | Potency [16] | Potency [17]

CCCOC(=O)c1ccc(C(=O)OCCC)nc1
inactive: Potency [1] | Potency [2] | outcome [3] | Potency [4] | Potency [5] | Potency [6] | Potency [7] | Potency [8] | Potency [9] | Potency (Aromatase (Homo sapiens)) | Potency [10] | Potency [11] | Potency [12] | Potency [13] | Potency [14] | Potency [15] | Potency [16] | Potency [18]

CCCCCC=CCC=CCCCCCCCC(=O)OCC
active: Potency [14] 29.8 µM
inactive: Potency [1] | Potency [2] | outcome [3] | Potency [4] | Potency [5] | Potency [6] | Potency [7] | Potency [8] | Potency [9] | Potency (Aromatase (Homo sapiens)) | Potency [10] | Potency [11] | Potency [12] | Potency [13] | Potency [19]

O=S1OCCO1
inactive: Potency [1] | Potency [2] | outcome [3] | Potency [4] | Potency [5] | Potency [6] | Potency [7] | Potency [8] | Potency [9] | Potency (Aromatase (Homo sapiens)) | Potency [10] | Potency [11] | Potency [12] | Potency [13] | Potency [14] | Potency [19] | Potency [15] | Potency [16] | Potency [17] | Potency [18]
